Data on 6 compounds can be found in ChEMBL document CHEMBL1961873, “Compounds: GSK PKIS; Assays: Nanosyn kinase panel” (2012).

For experiment [1], the target named is Tyrosine-protein kinase CSK (Homo sapiens) (UniProt P41240). To be noted: at 1 µM.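 Also: each value is an averaged inhibition reading.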
Experiment [2] concerns the target T1, Discoidin domain-containing receptor 2 (Homo sapiens) (UniProt Q16832).
T1 sequence (whole entry): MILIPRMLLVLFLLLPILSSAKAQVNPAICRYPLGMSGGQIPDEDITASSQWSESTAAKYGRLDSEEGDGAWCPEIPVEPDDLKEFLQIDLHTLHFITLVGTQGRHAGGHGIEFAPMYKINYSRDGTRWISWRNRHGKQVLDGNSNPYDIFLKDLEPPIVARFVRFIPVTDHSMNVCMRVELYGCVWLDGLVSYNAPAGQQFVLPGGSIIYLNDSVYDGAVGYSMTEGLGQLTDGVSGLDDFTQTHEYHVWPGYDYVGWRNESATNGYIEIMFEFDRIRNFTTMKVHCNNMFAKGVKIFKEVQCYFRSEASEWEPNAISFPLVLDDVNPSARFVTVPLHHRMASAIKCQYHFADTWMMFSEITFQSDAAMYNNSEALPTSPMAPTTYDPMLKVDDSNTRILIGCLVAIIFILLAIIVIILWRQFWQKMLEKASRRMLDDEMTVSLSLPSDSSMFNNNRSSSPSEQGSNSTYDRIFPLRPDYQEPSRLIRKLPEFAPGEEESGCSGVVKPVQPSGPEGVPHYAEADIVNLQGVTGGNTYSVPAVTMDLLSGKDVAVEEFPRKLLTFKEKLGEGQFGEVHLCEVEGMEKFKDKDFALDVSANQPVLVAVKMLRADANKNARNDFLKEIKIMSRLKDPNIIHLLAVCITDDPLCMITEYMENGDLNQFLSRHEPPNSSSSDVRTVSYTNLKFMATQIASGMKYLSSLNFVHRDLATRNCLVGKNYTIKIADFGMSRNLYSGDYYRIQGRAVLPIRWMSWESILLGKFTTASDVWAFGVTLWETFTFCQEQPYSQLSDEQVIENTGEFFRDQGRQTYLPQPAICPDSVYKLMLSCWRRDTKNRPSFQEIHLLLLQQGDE
To be noted: at 0.1 µM.

In experiment [3] the target is T1, Discoidin domain-containing receptor 2 (Homo sapiens). The conditions noted are these: at 1 µM.
The target in experiment [4] is Epidermal growth factor receptor (Homo sapiens) (UniProt P00533). To be noted: at 0.1 µM.
Chain of Epidermal growth factor receptor (Homo sapiens) (P00533 whole entry): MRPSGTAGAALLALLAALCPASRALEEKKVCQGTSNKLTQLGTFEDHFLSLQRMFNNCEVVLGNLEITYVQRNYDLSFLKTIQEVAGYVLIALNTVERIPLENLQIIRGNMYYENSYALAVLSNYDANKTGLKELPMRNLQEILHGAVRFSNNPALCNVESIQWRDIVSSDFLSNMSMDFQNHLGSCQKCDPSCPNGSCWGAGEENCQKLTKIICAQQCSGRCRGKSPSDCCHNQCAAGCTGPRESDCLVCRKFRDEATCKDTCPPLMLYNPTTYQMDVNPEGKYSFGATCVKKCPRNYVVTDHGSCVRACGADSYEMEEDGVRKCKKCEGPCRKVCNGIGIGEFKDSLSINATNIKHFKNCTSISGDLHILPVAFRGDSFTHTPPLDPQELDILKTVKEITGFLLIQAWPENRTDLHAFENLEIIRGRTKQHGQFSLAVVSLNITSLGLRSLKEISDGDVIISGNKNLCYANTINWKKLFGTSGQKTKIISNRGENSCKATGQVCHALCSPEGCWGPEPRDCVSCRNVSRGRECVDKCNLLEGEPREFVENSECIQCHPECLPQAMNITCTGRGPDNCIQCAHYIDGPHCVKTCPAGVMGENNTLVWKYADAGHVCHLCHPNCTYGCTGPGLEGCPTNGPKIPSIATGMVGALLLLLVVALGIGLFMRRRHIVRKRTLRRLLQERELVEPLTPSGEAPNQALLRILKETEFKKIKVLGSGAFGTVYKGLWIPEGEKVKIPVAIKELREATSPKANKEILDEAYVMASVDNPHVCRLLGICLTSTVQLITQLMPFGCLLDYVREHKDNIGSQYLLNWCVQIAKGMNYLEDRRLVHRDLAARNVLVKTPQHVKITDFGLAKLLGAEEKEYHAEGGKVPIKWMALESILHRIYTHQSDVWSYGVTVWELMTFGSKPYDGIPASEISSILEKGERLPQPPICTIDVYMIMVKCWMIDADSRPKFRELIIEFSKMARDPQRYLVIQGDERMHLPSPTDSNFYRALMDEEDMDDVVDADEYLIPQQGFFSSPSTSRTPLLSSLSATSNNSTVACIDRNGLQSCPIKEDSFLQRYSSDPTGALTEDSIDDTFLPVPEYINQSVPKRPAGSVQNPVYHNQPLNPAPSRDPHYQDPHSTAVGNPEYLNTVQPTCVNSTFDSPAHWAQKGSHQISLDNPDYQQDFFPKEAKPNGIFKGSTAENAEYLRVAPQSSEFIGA
The target is the same in experiment [5]. To be noted: at 1 µM.
Experiment [6] concerns Epidermal growth factor receptor (Homo sapiens), P00533 [L858R]. The conditions noted are these: at 0.1 µM.
Experiment [7] shares this test system. The conditions noted are these: at 1 µM.
The test system of experiment [8] is Epidermal growth factor receptor (Homo sapiens), P00533 [L861Q]. The conditions noted are these: at 0.1 µM.
For experiment [9] the test system is unchanged. To be noted: at 1 µM.
For experiment [10], the system named is Epidermal growth factor receptor (Homo sapiens), P00533 [T790M]. The conditions noted are these: at 0.1 µM.
Chain of Epidermal growth factor receptor (Homo sapiens), P00533 [T790M] (P00533 whole entry T790M): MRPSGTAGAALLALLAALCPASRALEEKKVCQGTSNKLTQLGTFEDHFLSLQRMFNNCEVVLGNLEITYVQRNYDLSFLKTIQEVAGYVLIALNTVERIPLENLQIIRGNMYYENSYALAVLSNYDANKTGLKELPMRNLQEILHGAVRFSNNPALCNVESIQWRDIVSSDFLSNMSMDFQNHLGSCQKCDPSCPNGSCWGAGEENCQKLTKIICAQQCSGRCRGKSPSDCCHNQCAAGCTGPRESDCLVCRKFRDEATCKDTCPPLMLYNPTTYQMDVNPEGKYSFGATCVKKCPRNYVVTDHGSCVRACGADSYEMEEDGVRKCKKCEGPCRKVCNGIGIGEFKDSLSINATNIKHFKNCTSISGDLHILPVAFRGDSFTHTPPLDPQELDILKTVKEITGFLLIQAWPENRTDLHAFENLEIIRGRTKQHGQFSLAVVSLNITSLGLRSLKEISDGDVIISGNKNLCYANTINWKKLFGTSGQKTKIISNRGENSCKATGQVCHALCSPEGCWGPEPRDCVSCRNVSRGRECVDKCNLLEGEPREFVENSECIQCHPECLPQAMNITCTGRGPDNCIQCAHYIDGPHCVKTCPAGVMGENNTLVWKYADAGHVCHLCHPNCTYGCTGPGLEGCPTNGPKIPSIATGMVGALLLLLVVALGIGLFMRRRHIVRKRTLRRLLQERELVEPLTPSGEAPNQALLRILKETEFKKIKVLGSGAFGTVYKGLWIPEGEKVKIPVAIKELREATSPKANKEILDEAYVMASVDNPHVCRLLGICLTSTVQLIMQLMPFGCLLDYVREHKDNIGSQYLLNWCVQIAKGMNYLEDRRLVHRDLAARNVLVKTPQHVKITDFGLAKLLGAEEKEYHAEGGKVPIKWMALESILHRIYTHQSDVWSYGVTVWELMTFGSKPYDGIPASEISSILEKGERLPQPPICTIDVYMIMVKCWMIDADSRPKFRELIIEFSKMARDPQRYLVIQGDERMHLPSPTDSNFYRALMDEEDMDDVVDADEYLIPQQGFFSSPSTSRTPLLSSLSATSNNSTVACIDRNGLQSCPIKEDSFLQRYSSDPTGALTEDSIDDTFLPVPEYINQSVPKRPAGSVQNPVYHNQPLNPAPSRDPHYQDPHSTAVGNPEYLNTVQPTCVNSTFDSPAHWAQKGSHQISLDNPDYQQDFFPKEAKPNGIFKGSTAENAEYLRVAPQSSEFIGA
Experiment [11] shares this test system. To be noted: at 1 µM.
In experiment [12] the test system is Epidermal growth factor receptor (Homo sapiens), P00533 [L858R,T790M]. The conditions noted are these: at 0.1 µM.
The test system is the same in experiment [13]. The conditions noted are these: at 1 µM.
For experiment [14], the target named is Ephrin type-A receptor 2 (Homo sapiens) (UniProt P29317). The conditions noted are these: at 0.1 µM.
Chain of Ephrin type-A receptor 2 (Homo sapiens) (P29317 whole entry): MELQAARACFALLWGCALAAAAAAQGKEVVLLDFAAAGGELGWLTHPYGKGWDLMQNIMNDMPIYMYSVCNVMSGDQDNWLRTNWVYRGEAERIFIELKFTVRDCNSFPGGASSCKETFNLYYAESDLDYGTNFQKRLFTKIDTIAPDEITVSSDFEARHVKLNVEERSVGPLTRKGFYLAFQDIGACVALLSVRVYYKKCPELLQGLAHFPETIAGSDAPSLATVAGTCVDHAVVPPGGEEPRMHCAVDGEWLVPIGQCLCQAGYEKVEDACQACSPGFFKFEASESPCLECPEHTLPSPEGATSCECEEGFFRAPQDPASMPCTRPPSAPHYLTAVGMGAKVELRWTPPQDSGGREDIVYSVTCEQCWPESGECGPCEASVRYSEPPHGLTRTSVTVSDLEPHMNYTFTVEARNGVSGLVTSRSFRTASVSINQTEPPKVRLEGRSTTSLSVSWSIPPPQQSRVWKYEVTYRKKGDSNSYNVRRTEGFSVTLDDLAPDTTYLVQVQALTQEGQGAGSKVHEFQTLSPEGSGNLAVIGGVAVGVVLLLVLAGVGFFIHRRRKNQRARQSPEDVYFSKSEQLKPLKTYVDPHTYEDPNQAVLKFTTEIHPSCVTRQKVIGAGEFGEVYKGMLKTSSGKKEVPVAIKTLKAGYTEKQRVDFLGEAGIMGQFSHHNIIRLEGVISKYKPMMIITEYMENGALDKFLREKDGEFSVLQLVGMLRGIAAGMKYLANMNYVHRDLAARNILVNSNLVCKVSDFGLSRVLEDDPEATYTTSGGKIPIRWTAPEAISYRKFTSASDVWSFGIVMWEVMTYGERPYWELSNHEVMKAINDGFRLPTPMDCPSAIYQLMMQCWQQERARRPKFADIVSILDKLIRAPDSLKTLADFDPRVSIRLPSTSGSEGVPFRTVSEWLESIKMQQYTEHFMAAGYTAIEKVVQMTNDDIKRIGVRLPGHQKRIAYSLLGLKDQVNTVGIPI
For experiment [15] the target is unchanged. The conditions noted are these: at 1 µM.
In experiment [16] the target is T2, Ephrin type-A receptor 3 (Homo sapiens) (UniProt P29320).
T2 sequence (whole entry): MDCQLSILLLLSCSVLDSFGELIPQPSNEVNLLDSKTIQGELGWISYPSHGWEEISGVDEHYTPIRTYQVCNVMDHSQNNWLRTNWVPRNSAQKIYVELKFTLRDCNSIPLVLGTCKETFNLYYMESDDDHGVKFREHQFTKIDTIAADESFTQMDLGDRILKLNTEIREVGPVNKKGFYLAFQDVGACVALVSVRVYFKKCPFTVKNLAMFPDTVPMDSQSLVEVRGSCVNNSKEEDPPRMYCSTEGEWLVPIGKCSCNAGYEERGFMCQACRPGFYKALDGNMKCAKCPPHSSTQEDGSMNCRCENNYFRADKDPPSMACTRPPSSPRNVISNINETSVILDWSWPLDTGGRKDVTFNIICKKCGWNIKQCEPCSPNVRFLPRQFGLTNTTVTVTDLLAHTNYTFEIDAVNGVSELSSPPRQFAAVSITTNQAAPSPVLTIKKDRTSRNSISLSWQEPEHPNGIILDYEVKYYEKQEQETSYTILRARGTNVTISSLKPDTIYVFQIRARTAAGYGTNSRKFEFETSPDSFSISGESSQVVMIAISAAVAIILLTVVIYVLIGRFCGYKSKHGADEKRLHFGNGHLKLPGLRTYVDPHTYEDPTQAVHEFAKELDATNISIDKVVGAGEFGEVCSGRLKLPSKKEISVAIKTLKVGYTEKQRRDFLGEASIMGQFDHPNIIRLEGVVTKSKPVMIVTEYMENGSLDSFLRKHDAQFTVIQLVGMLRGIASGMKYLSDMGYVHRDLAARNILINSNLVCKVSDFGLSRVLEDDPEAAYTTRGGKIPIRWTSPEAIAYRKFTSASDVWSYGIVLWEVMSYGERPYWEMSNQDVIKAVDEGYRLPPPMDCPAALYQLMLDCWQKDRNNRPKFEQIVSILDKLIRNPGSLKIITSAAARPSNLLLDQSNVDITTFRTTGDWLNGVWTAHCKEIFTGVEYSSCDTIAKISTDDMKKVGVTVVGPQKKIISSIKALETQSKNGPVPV
To be noted: at 0.1 µM.

Experiment [17] deals with T2, Ephrin type-A receptor 3 (Homo sapiens). The conditions noted are these: at 1 µM.
Experiment [18] addresses Ephrin type-A receptor 4 (Homo sapiens) (UniProt P54764). To be noted: at 0.1 µM.
The target is the same in experiment [19]. The conditions noted are these: at 1 µM.
Experiment [20] deals with T3, Ephrin type-B receptor 2 (Homo sapiens) (UniProt P29323).
T3 sequence (whole entry): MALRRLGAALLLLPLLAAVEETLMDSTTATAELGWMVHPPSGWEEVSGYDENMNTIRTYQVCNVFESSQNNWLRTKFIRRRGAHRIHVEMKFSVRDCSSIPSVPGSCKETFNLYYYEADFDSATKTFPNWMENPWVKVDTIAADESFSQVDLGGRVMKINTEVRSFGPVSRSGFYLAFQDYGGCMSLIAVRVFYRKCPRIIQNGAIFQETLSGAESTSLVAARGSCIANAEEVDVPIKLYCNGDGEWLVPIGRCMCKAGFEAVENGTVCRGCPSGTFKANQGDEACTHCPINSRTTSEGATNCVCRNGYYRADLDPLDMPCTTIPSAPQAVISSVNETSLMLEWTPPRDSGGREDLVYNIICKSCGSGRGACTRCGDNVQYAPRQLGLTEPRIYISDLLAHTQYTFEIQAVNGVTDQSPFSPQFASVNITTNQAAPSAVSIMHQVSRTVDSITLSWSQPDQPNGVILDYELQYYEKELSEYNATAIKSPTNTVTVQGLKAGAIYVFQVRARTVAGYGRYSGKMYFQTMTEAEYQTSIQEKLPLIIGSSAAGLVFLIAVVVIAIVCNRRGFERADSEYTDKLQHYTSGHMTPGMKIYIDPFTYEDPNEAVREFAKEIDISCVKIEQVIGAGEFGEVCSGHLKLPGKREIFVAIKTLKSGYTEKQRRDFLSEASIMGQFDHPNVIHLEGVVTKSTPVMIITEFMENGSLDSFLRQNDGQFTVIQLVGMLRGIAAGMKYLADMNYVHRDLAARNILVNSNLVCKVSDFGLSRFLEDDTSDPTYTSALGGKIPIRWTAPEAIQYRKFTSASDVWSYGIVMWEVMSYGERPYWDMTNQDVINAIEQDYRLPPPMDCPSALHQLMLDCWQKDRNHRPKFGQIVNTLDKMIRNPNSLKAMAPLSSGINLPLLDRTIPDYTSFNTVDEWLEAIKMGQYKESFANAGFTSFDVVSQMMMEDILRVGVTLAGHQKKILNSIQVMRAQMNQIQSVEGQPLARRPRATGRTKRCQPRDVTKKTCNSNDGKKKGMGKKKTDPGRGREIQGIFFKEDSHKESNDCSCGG
To be noted: at 0.1 µM.

Chain of Ephrin type-A receptor 4 (Homo sapiens) (P54764 whole entry): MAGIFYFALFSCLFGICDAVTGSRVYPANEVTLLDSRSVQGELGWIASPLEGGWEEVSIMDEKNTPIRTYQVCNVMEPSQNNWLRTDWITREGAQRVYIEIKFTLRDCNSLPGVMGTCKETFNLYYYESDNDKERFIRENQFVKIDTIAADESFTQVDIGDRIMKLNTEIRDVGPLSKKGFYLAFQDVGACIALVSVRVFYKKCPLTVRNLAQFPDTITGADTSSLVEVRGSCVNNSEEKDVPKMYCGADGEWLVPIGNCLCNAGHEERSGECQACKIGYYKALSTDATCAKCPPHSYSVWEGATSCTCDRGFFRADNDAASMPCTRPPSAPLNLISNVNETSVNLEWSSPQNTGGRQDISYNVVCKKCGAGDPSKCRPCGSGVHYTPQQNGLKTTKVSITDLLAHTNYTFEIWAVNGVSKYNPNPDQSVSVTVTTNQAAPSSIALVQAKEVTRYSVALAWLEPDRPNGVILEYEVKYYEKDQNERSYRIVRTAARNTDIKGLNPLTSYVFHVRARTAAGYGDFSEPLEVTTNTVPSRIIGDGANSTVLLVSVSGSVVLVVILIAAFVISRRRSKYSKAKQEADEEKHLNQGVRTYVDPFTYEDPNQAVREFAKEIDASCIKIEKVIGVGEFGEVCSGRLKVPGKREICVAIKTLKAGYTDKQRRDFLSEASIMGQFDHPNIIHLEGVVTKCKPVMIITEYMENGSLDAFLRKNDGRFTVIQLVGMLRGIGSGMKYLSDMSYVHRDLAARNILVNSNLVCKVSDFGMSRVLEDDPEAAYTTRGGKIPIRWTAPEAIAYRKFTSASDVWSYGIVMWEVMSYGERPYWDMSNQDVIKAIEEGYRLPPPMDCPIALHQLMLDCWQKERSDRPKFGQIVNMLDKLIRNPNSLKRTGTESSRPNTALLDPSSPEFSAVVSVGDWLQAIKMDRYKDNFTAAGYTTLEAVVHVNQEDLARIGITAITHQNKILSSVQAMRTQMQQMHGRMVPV
Chain of Tyrosine-protein kinase CSK (Homo sapiens) (P41240 2-450 limits assumed): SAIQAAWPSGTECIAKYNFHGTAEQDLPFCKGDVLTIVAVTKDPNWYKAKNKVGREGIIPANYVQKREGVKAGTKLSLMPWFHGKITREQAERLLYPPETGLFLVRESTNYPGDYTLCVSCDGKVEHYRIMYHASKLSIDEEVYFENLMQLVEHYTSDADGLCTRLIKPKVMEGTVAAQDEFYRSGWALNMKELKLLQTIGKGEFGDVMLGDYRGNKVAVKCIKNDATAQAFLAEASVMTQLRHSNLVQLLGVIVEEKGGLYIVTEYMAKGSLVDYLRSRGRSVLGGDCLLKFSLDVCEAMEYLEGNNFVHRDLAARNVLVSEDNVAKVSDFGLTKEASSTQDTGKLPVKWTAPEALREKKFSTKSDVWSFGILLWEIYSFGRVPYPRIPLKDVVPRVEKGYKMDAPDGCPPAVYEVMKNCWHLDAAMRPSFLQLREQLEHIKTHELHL

For `FC(F)(F)c1cccc(-c2nn3ncccc3c2-c2ccnc(Nc3ccc4c(c3)OCCO4)n2)c1`, the inhibition (commonly the relative decrease from the control value, in per cent) is 4.25% in [1]; 1.27% in [2]; 16.5% in experiment [3]; 5.52% in [4]; 45.3% in [5]; 5.51% in [6]. For the same compound, the inhibition in experiment [7] came out at 55.7%; in experiment [8], 8.83%; in [9] it was 33.4%; in experiment [10], 2.2%; in experiment [11], 8.22%; in experiment [12], 2.69%. Further, the inhibition in experiment [13] came out at 15.9%; in [14], 2.29%; in [15] it was 1.84%; in experiment [16], 2.54%; in experiment [17] it was 3.44%; in experiment [18], 4.56%. For the same compound, the inhibition in experiment [19] stood at 7.91%; in [20], 3.11%.

With `Cc1cccc2c1NC(=O)/C2=N\Nc1ccc(S(N)(=O)=O)cc1`, the inhibition in [1] is 4.79%; in experiment [2] it was 1.44%; in [3] it was 1.81%; in experiment [4] it was 5.97%; in experiment [5], 9.39%; in experiment [6], 3.74%. Besides, the inhibition in experiment [7] is 5.52%; in experiment [8], 1.86%; in [9] it was 0.73%; in experiment [10], -0.7%; in experiment [11] it was 0.35%; in experiment [12] it was 3.72%. For the same compound, the inhibition is 1.46% in experiment [13]; 2.85% in experiment [14]; 3.42% in [15]; 4.1% in [16]; 3.43% in [17]; 6.06% in [18]. For the same compound, the inhibition in [19] was found to be 7.18%; in experiment [20], 7.03%.

Regarding `COc1cc(/C=N/Nc2ncnc3[nH]ncc23)ccc1O`, the inhibition in experiment [1] came out at 24.9%; in [2] it was 1.42%; in experiment [3], 2.31%; in experiment [4], 2.77%; in experiment [5], 8.71%; in [6], 4.32%. Further, the inhibition in experiment [7] is 7.89%; in experiment [8], 2.91%; in experiment [9], 4.72%; in [10] it was 1.39%; in [11] it was 4.2%; in experiment [12], -0.56%. Moreover, the inhibition in experiment [13] came to 5.5%; in experiment [14] it was 6.02%; in [15], 21%; in experiment [16], 5.55%; in [17], 16.5%; in experiment [18] it was 14.9%. The inhibition in experiment [19] was determined as 55.3%; in experiment [20], 11.7%.

In the case of `COc1ccc(-c2oc3ncnc(N)c3c2-c2ccc(NC(=O)Nc3cc(C(F)(F)F)ccc3F)cc2)cc1`, the inhibition in experiment [1] worked out at 61%; in experiment [2], 56.3%; in experiment [3], 87.3%; in [4], 2.43%; in experiment [5], 2.22%; in experiment [6] it was 3.73%. The inhibition is 6.19% in experiment [7]; 4.81% in experiment [8]; 7.85% in experiment [9]; 1.19% in experiment [10]; 3.03% in [11]; -0.45% in experiment [12]. In addition, the inhibition in [13] was 7.47%; in [14] it was 87.9%; in [15], 95.7%; in [16], 82.1%; in experiment [17] it was 87.1%; in experiment [18] it was 87.3%. The figures for the inhibition in [19] and in experiment [20] were 87.6% and 85.7%, respectively.

Regarding `Cc1cccc(Nc2ncc(-c3ccccc3)o2)c1`, the inhibition in [1] amounted to 0.89%; in [2], 0.22%; in experiment [3], 0.44%; in experiment [4], 2.11%; in experiment [5], 2.82%; in experiment [6], 0.79%. Besides, the inhibition was 2.98% in [7]; -0.45% in [8]; 1.8% in [9]; 0.73% in experiment [10]; 2.62% in experiment [11]; -0.51% in experiment [12]. Moreover, the inhibition amounted to 1.2% in experiment [13]; 2.27% in experiment [14]; 1.53% in experiment [15]; 2.3% in [16]; 2.7% in experiment [17]; 5.68% in [18]. Moreover, the inhibition in experiment [19] amounted to 5.88%; in experiment [20], 0.55%.

Regarding `COc1cc(Nc2nccc(Nc3ccc4c(C)n[nH]c4c3)n2)cc(OC)c1OC`, the inhibition in [1] amounted to 67.9%; in experiment [2] it was 9.87%; in experiment [3] it was 43.1%; in experiment [4], 8%; in [5], 22.2%; in experiment [6] it was 3.36%. Further, the inhibition turned out to be 29.9% in experiment [7]; 2.9% in experiment [8]; 15.6% in experiment [9]; 1.4% in experiment [10]; 5.15% in [11]; 4.13% in [12]. The inhibition in experiment [13] stood at 20.9%; in experiment [14] it was 28%; in [15], 71%; in experiment [16], 6.23%; in experiment [17], 15.3%; in experiment [18], 41.4%. Besides, the values for the inhibition in experiment [19] and in experiment [20] were 75.2% and 19.3%, respectively.
